Where “and” joins values, the source holds several entries; their conditions need not be identical. Equal values may be shown once. In all, about 5,500 compounds went through this assay and about 2,000 (36%) were called active. Roughly 18% stayed inconclusive and do not appear here. Cut-off read from the data, not from the text of the source: active = normalized growth mostly below about 0.91 (no sharp cut-off); inconclusive = no clear call, values can overlap the other calls; inactive = mostly above about 0.92. This is one part of the list.
Experiment: chemical genetic growth profiling, strain panel (AID 1159580);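 note: tested at 20 µM; growth read once vehicle control cultures reached saturation at 30 °C; 1 = growth at the plate median or of vehicle wells; lower values mean less growth of the strain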
Conditions: S. cerevisiae deletion strains, growth OD

Measured: normalized growth

CC1CNCCN1S(=O)(=O)c1cccc2cnccc12 (stereo unspecified)
inactive: locus YAL013W, strain DEP1, hits give low values 1.01 and 1 | locus YAL040C, strain CLN3, hits give low values 1.09 and 0.997 | locus YCL061C, strain MRC1 (second series), hits give low values 0.998 and 1.01 | locus YDR150W, strain NUM1, hits give low values 1 | locus YDR363W, strain ESC2, hits give low values 0.993 and 1.01 | locus YER002W, strain NOP16, hits give low values 0.988 and 1.01 | locus YGR078C, strain PAC10, hits give low values 1.01 | locus YMR263W, strain SAP30, hits give low values 1 | locus YNL153C, strain GIM3, hits give low values 0.991 | locus YNL175C, strain NOP13, hits give low values 0.996 and 0.999 | locus YNL197C, strain WHI3, hits give low values 1.01 | locus YNL224C, strain SQS1, hits give low values 1.02 | locus YNL322C, strain KRE1, hits give low values 0.999 | locus YOR083W, strain WHI5 (second series), hits give low values 1 and 1.03 | locus YPL055C, strain LGE1, hits give low values 1.01 | locus YPL241C, strain CIN2, hits give low values 0.996
